# About 340 (0.77%) of roughly 44,000 compounds were called active. About 5% were inconclusive and are not listed. The sample holds actives, similar compounds and a random draw of the others, so the mix is not that of the screen. A number with no mark means an inactive call. Calls follow the shape of the dose curve; as a rule, active = well fitted inhibition curve with a large enough effect; inconclusive = small, poorly fitted or top-dose-only effect; inactive = flat fitted curve, though single readings scatter.
# Assay: Acumen qHTS Assay for Inhibitors of the mTORC1 Signaling Pathway in MEF (Tsc2-/-, p53-/-) Cells: Sytravon; also: nearly all actives have a fitted effect of over 50% in size
# Conditions: phospho-rpS6 immunofluorescence/PI, 24 h; series mostly up to 38.3 µM; activity change, negative = inhibition: at the top concentration
# Source text: NIH Molecular Libraries Probe Production Centers Network [MLPCN] NIH Chemical Genomics Center [NCGC] MLPCN Grant: NS059428-01 Assay Submitter (PI): Blenis, John; Hoffman, Greg; Harvard University NCGC Assay Overview: The mammalian target of rapamycin (mTOR) is an intracellular serine/threonine kinase Aberrant regulation of mTOR signaling plays a causative role in a number of human diseases, including cancer, benign tumors such as lymphangioleiomyomatosis (LAM) and Tuberous Sclerosis Complex (TSC), and metabolic diseases such as diabetes and obesity. This project aims to identify inhibitors of ribosomal protein S6 (rpS6) phosphorylation. The phosphorylation of rpS6 is a key event downstream of mTOR activation. The assay uses a phospho-specific antibody of phospho-rpS6 to detect inhibitors of mTOR activation. Mutations in the Tsc1 and Tsc2 genes are the underlying genetic lesions responsible for TSC, causing constitutive activation of the mTORC1 pathway and leading to profound effects on cell metabolism. Aberrant metabolism in cancer has recently received significant attention as a target to develop therapeutic agents in the treatment of cancer.1 As Tsc2-/- cells have lost the ability to respond to energy and growth factor deprivation, these cells are unable to properly down regulate cellular biosynthetic processes in response to metabolic stress, and are thus extremely sensitive to glucose deprivation-induced death.2 A central goal of this project is to explore the unique cell survival and metabolic properties of cells with Tsc1 or Tsc2 by screening for compounds that selectively target the Tsc2-/- MEFs by screening both Tsc2-/- and WT MEF cell lines. We hope to better understand these aspects of TSC physiology in order to exploit them for therapeutic benefit.
# NCGC Acumen Assay Protocol Summary: For quantitative high throughput analysis of mTORC1 signaling, we developed a cell-based assay for immuno-fluorescence based detection of rpS6 phosphorylation on the Acumen Explorer that will be used a platform for the primary small molecule screen. Mouse embryonic fibroblasts (MEFs) are cultured in 1536-well plates using DMEM + 10% FBS. Twenty-four hrs after plating, test compounds (solubilized in DMSO) are delivered and incubated with the cells for 24 hrs at 37 degree Celsius. Following the incubation, media with compound is aspirated and the cells are fixed in 4% paraformaldehyde (PFA) containing PBS + 0.2% TX-100. Next, PFA is aspirated, cells are washed two times with PBS plus 0.2% TX-100 and the cells are blocked for 1 hr at room temperature (blocking buffer: LiCOR Blocking Buffer plus 0.2% TX-100). […] Cells are washed two times with PBS plus 0.2% TX-100, and stained with 10 uM propidium iodide (PI) for 20-25 minutes for cell number measurement (1:500 dilution of Hoescht staining is also added for IN Cell imaging). The plates are scanned on the Acumen Explorer laser scanning instrument (TTP Labtech) using the 488nm laser for simultaneous excitation of the Alexa-488 and PI. […] The normalized phospho-S6 staining is calculated as the ratio of the integrated Alexa 488 intensity divided by the integrated PI intensity for the single concentration rapamycin control (7.5 nM) and DMSO columns. […] Inhibition of the pathway is defined based on the normalized phospho-S6 intensity in rapamycin treated cells. Active cells are defined as those with a normalized phospho-S6 staining above this threshold, and each treatment is reported as the % positive cells in the well, where thresholds are defined by selecting wells with the highest and lowest signal and differentiating between the % non-active and % active populations. In addition to the pathway specific phospho-S6 endpoint, the number of PI stained cells from the Acumen is recorded as a measure of cell viability. The primary screen was performed with a MEF cell line in a defined genetic background, Tsc2-/-, p53-/- cell line stably transfected with an empty vector control (Tsc2-/- MEF).
# Potency is read from the fitted curve at half-maximal effect.
SMILES,"activity change, negative = inhibition",Potency
CCN(C(=O)CSc1nnc(C)n2c1cc1occc12)c1ccccc1,-2.15%,
Cc1ccc(NC(=O)c2nc(S(=O)(=O)Cc3cccc(C)c3)ncc2Cl)cc1,,5.85 µM (active)
CSc1oc(-c2cccs2)nc1S(=O)(=O)c1ccc(Br)cc1,2.88%,
Fc1ccc(Nc2nc(SCc3ccccc3Cl)nc3ccccc23)cc1,3.14%,
Cc1ccc(-c2nnc(Nc3cccc(Br)c3)c3ccccc23)cc1S(=O)(=O)NCC1CCCO1 (stereo not drawn),-0.426%,
Cc1ccc(OCC(=O)Nc2ccc(OCc3cc(=O)n4c(C)csc4n3)cc2)cc1C,-25%,
Cc1ccc2nc(/C(C#N)=C/c3ccc(-c4ccc(C(=O)OC(C)C)cc4)o3)[nH]c2c1,-18.9%,
CCCCS(=O)(=O)c1oc(-c2cccs2)nc1S(=O)(=O)c1ccccc1,,0.414 µM (active)
CCCCC(CC)CNC(=O)C1CCN(S(=O)(=O)c2cccc3nsnc23)CC1 (stereo not drawn),2.77%,
O=C(CCS(=O)(=O)c1ccccc1)N(Cc1cccnc1)c1nc2c(F)cccc2s1,,3.69 µM (active)
Cc1cc(C)c2oc(-c3cccc(NC(=O)c4cccc(F)c4)c3C)nc2c1,0.309%,
COc1ccc(Cc2nc3ccc(C(=O)NCc4ccc(OC)cc4OC)cc3o2)cc1,-0.814%,
COc1ccc(-c2nnc(SCC(=O)Nc3ccccc3C)o2)cc1OC,3.97%,
O=C(Cc1ccc(Cl)cc1)Nc1ccc2nn(-c3ccc(Cl)cc3)nc2c1,-7.33%,
CCOC(=O)C1CCN(C(=O)CSc2c3c(nc4ccc(Cl)cc24)CCCC3)CC1,,18.5 µM (active)
CCOc1ccc(NC(=O)CN(Cc2ccccc2)S(=O)(=O)c2ccc(Cl)cc2)cc1,3.52%,
CCOc1ccc(-n2nc3ccc(NC(=O)c4ccc(OC)c(Cl)c4)cc3n2)cc1,2.46%,
CN1CCN(C2(CNC(=O)COc3ccc(C(C)(C)C)cc3)CCCCC2)CC1,,8.26 µM (active)
CCc1ccc(C(=O)CC2(O)C(=O)N(CCc3ccccc3)c3ccc(Br)cc32)cc1 (stereo not drawn),-7.15%,
COc1ccc(CNC(=O)c2cc3cccc(OC)c3oc2=O)cc1,-8.78%,
O=C(/C=C/c1cn(CC(O)CN2CCc3ccccc32)c2ccccc12)c1ccc(Br)cc1 (stereo not drawn),-17.5%,
COc1ccc(-c2nc3nc(C)cc(C)n3c2Nc2c(C)cccc2C)cc1,-9.06%,
CCN(CC)c1cc(NC2CCCCC2)c2c3c(onc13)-c1ccccc1C2=O,0.307%,
COc1ccc(N(CC(=O)NCCc2ccc(Cl)cc2)S(=O)(=O)c2c(C)nn(C)c2C)cc1,-13.3%,

SMILES,"activity change, negative = inhibition",Potency
Cc1ccc(OCCSc2nc(C)c(Cc3ccccc3)c(=O)[nH]2)cc1,-0.78%,
Cc1ccc(-c2cn3c(n2)sc2cc(C(=O)NCCCc4ccccc4)ccc23)cc1,5.23%,
CC1CCCCN1CCCNC(=O)Cn1ncc2c([nH]c3ccccc32)c1=O (stereo not drawn),-1.23%,
Cc1nc2c(c(C)nn2-c2ccccc2)c(C)c1CCC(=O)NCCc1ccc(Cl)cc1,3.24%,
CN(C)CCCn1c(-c2ccc(Cl)cc2)csc1=Nc1ccccc1,-15.6%,
CCOc1ccc(N(Cc2ccccc2)C(=O)c2nc(S(C)(=O)=O)ncc2Cl)cc1,,0.736 µM (active)
CCCCOc1ccc(CN2C(=O)C(=O)c3cc(Br)cc(C)c32)cc1OC,,9.27 µM (active)
COc1ccc(-c2nnc(SCC(=O)Nc3ccc(C(C)C)cc3)nc2-c2ccc(OC)c(OC)c2)cc1OC,-3.8%,
Cc1cccc(CCNC(=O)c2ccc3c(c2)nc2n3CCC(C)C2)c1 (stereo not drawn),4.15%,
COc1cc(C(=O)Nc2ccc(OCc3cc(=O)n4cc(C)sc4n3)cc2)cc(OC)c1OC,-6.16%,
Cc1nn2c(=O)cc(COC(=O)CNC(=O)c3ccc(F)cc3)nc2s1,-6.97%,
O=C(NCc1ccccc1)c1cc(-c2cccc(Cl)c2)on1,-24.7%,
COc1cccc(C(=O)NC2=NC(c3ccc(N(C)C)cc3)CC(=O)N2)c1 (stereo not drawn),0.508%,
Clc1cccc(-n2ncc3c(NCCc4ccccc4)ncnc32)c1,3.04%,
COc1cc(Nc2nc(-c3ccc(OC)c(OC)c3)nc3ccccc23)cc(OC)c1,,16.5 µM (active)
CCN1CCN(c2cc(C)c3cc(NC(=O)c4cc(Cl)ccc4OC)ccc3n2)CC1,,2.61 µM (active)
Cc1nn2c(=O)cc(COC(=O)c3cccc(NC(=O)COc4ccccc4Cl)c3)nc2s1,0%,
O=C(Cn1c(=O)n(-c2ccc(F)cc2)c(=O)c2sc3ccccc3c21)NC1CCCC1,6.67%,
COc1ccc(CNc2nc(-c3ccc(Cl)cc3)nn2C(=O)c2ccccc2)cc1,-3.64%,
CCN(CC)c1ccc(NS(=O)(=O)c2cc(-c3cc(C)no3)ccc2C)c(C)c1,-10.9%,
CCOc1ccc(C2CC(=O)c3c([nH]c(C(=O)OCc4ccccc4)c3C)C2)cc1 (stereo not drawn),,4.14 µM (active)
Oc1c(C(c2ccc(F)cc2)N2CCN(Cc3ccccc3)CC2)sc2nc(-c3ccco3)nn12 (stereo not drawn),0.278%,
Cc1ccc2c(=O)c(C(=O)c3cccc(Cl)c3)cn(CC(=O)NCc3ccccc3)c2n1,-0.846%,
COc1ccc(-c2cc(C(F)(F)F)nc(SCC(=O)N(C)Cc3ccccc3)n2)cc1OC,-5.38%,
